The list is not random: actives were taken first. Their share in the collection is about 19%.
KB-V1 MDR tox: kills drug-selected multidrug resistant KB-V1 cells; KB-V1 MDR cells viability, CellTiter-Glo, 72 h; Potency, µM (highest dose often 46.1 µM), actives largely listed as cytotoxic; 3.4% of 400,000 active; also: nearly all actives have a fitted effect of over 60% in size
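KB-V1, DMEM (no phenol red) + 10% FBS; cpd pin-transferred, titration series; 72 h, 37 degrees C; CellTiter-Glo, luminescence. Data normalized, curve-fit.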
KB-3-1 tox: KB-3-1 parental cell cytotoxicity | KB-3-1 viability, CellTiter-Glo ATP luminescence, 72 h | 1.4% of 400,000 active | Potency, µM (top dose mostly 46.1 µM), hits mostly cytotoxic; also: nearly all actives have a fitted effect of over 60% in size
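Parental KB-3-1 adenocarcinoma cells in phenol-red-free DMEM with 10% FBS were pin-treated with compounds at several concentrations, incubated 72 h at 37 °C, and viability read by CellTiter-Glo luminescence; concentration-effect curves were fitted after normalization.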
HT1080-NT tox: kills 2HG-producing HT-1080-NT fibrosarcoma cells; HT-1080-NT fibrosarcoma viability, CellTiter-Glo ATP luminescence, 48 h; Potency, µM (titrated, usually from 46.1 µM), for the others: at the top dose activity, negative = less viability, usual class: cytotoxic; 1.6% of 360,000 active;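 also: NT is the 2HG producing partner of a matched IDH1 knockdown line; 0% = DMSO-treated cells and -100% = media-only wells without cells; nearly all actives have a fitted effect of over 55% in size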
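Toxicity toward the 2HG-producing NT line was scored as %Activity, normalised to DMSO and no-cell wells, from CellTiter-Glo luminescence after 48 hours' treatment.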
DT40 TDP1 no CPT: qHTS for Inhibitors of human tyrosyl-DNA phosphodiesterase 1 (TDP1): qHTS in cells in absence of CPT | AID 686978, 2013 | 15% of 420,000 active | DT40 Tdp1-/- hTDP1 cells, no CPT, ATP luminescence, 48 h | Potency, µM (top dose mostly 46.2 µM), for the others: at the top dose activity change, negative = growth inhibition, most hits filed as inhibitors; also: nearly all actives have a fitted effect of over 55% in size
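Readout: luminescence from CellTiter-Glo after 30 min in the dark at RT. Cells: DT40 Tdp1-/- with stable hTDP1, 400/well. Exposure: compounds alone, ≥48 hr, 37 °C.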
DT40 TDP1 CPT: growth inhibition of DT40 Tdp1-/-;hTDP1 cells with camptothecin (screen for TDP1 inhibitors). Potency, µM (top dose mostly 46.2 µM), without a hit: at the top dose activity change, negative = growth inhibition, actives largely listed as inhibitors. chicken DT40 Tdp1-/-;hTDP1 cells + 20 nM CPT, ATP luminescence, 48 h. AID 686979. 12% of 420,000 active; also: nearly all actives have a fitted effect of over 55% in size
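Chicken DT40 Tdp1-/- cells stably complemented with human TDP1 were seeded at 400 cells/well in medium containing 20 nM camptothecin, exposed to pin-transferred compounds, and grown at 37 °C for at least 48 hr. Viability was read as ATP luminescence.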
HT1080 IDH1KD tx: HT-1080 IDH1 knockdown cell toxicity (counter line); AID 686971; HT-1080 IDH1 knockdown viability, ATP luminescence, 48 h; Potency, µM (highest dose often 46.1 µM), without a hit: top-dose activity, negative = toxicity, actives largely listed as cytotoxic; 2% of 360,000 active;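 also: 0% = DMSO wells and -100% = cell-free medium wells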
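Using the IDH1-knockdown HT-1080 line run in the same batch and compound series as the NT line, viability after 48 h at 37 °C was determined by CellTiter-Glo luminescence and expressed as % activity.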
* = called active by the depositor; i = inactive; ? = inconclusive; nt = no result given. Calls follow the shape of the dose curve; as a rule, active = well fitted curve in the direction sought with a large enough effect; inconclusive = small, poorly fitted or top-dose-only effect, or another doubt; inactive = no such curve, though single readings can be large; an effect the other way counts as inactive or inconclusive. Unless noted, % is scaled to controls: 0 for no effect and ±100 for the full control effect; potency is read from the fitted curve at half-maximal effect.

SMILES	KB-V1 MDR tox	KB-3-1 tox	HT1080-NT tox	DT40 TDP1 no CPT	DT40 TDP1 CPT	HT1080 IDH1KD tx
CCCCOCCCNC(=O)C[C@@H]1C[C@@]2(C(=O)OC)CCCCC=C2N(Cc2ccc3c(c2)OCO3)C1=O	?	i	1%	?	?	-4%
Cc1ccccc1-n1c(SCC(=O)N2CCCC2)nnc1-c1ccccn1	i	i	-4%	-13%	-3%	-6%
CCCCOc1ccc(S(=O)(=O)Nc2cccc(-c3ccc(N4CCOCC4)nn3)c2)cc1	?	i	nt	?	21µM*	nt
O=C(NCC(c1ccc(F)cc1)N1CCOCC1)c1ccc(C(=O)c2ccccc2)cc1 (stereo unspecified)	i	i	1%	21µM*	?	-8%
Cc1c(CNC2CCCCCC2)c(C(=O)O)c(C)n1Cc1ccc(F)cc1Cl	i	i	nt	?	?	nt
Cc1noc(C)c1C(=O)N1CCC2(CCCN(Cc3nccs3)C2)CC1	nt	nt	nt	-24%	-23%	nt
Cc1ccc2c(c1)-c1c(cnn1CC(=O)N1CCN(c3cc(C)ccc3C)CC1)CO2	?	i	nt	18µM*	?	nt
Cc1ccccc1C(=O)Nc1cccc(OCc2cc(=O)n3c4c(sc3n2)CCCC4)c1	i	i	nt	-25%	-20%	nt
CC(C)N(C(=S)Nc1ccc(S(=O)(=O)N2CCOCC2)cc1)c1ccccc1	i	i	0%	?	-18%	-2%
O=C(O)CCCCCN1C(=O)/C(=C\c2ccncc2)SC1=S	?	?	8%	23µM*	23µM*	12%
COCCn1c(SCC(=O)c2ccccc2)nc2c(c1=O)SC(C)C2 (stereo unspecified)	?	i	-11%	?	23µM*	-10%
CCCOc1ccc(C(=O)Nc2c(C(=O)c3ccc(C)cc3)oc3ccccc23)cc1	i	i	nt	nt	nt	nt
COc1cccc(C2(O)CCN(C(=O)c3cccs3)CC2)c1	i	i	4%	-7%	6%	1%
COc1ccc(CNCc2ccccc2)cc1COc1ccc(NC(C)=O)cc1	nt	nt	-3%	10µM*	8.9µM*	2%
COc1ccc2cc(CN(C)C(=O)CN3C(=O)NC4(CCCC4)C3=O)ccc2c1	?	i	-1%	23µM*	?	-4%
Cc1nn(Cc2ccccc2Cl)c2sc(C(=O)OC3CCCC3=O)cc12 (stereo unspecified)	6.5µM*	i	-29%	-5%	-22%	-28%
Cc1ccc(C(=O)Nc2c(C)nc3ccccn3c2=O)cc1C	nt	nt	nt	-22%	-22%	nt
COC(=O)c1cc(NC(=O)CC2SC(=Nc3ccccc3)N(CCc3c[nH]c4ccccc34)C2=O)cc(C(=O)OC)c1 (stereo unspecified)	i	?	?	?	16µM*	?
COC(=O)[C@@]12C[C@@H](CC(=O)NCCc3ccccc3OC)C(=O)N(Cc3ccc4c(c3)OCO4)C1=CCC(C)(C)C2	?	i	?	?	?	?
Cc1ccc(NC(=O)CCC(=O)c2cccs2)cc1	i	i	-2%	6%	-13%	-1%
COc1ccc(Cn2c(=O)c3ccccc3n3c(-c4cccc(OC)c4OC)nnc23)cc1	?	i	nt	16µM*	?	nt
Cc1cccc(N2CCN(S(=O)(=O)c3c(C)[nH]c(C)c3C(=O)N3CCCC3)CC2C)c1 (stereo unspecified)	i	i	-2%	-7%	-27%	1%
COc1ccccc1N=C1SC(C(=O)Nc2ccccc2OC)CC(=O)N1C (stereo unspecified)	nt	nt	nt	-13%	2%	nt

Assay outcomes as filed in PubChem.
